A selection: hits, their analogues and other compounds. The true share with any hit is near 3.7%.
B2AR arrestin ag: qHTS assay of beta-arrestin-biased ligands of beta2-adrenergic receptor: NCGC Sytravon Library Screen; Beta-2 adrenergic receptor (Homo sapiens), P07550; HTLA Tango cells, beta-arrestin recruitment, luciferase luminescence, 18 h; Potency, µM (series often up to 46.1 µM), usual class: activators; 44,000 tested, under 10 active;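 further: potency means the concentration at half of the fitted maximal effect; 0% = DMSO and full agonism = EC100 isoproterenol or metaproterenol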
Target sequence (P07550 whole entry, looked up): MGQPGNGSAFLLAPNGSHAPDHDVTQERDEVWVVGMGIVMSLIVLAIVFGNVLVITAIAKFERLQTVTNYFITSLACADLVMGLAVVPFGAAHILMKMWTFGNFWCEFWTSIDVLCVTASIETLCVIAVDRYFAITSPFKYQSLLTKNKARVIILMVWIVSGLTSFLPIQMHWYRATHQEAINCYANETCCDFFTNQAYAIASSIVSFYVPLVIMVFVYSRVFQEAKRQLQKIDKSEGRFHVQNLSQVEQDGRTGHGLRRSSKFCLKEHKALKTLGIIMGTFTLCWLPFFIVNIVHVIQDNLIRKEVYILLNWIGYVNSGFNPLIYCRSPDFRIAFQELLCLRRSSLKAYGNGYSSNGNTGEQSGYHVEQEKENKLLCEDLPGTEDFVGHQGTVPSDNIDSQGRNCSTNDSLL
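Tango cells expressing recombinant beta2-AR and beta-arrestin were treated with compounds (up to 46 microM titration) in DMEM with 1% FBS for 18 hr at 37 degrees C. Beta-arrestin recruitment drove tTA-dependent luciferase, read by luminescence; curves were fitted and classed.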
FH mod: Identification of activators of human fumarate hydratase by quantitative high-throughput screening. FH coupled MDH/diaphorase resazurin fluorescence, 15 min. Potency, µM (highest dose often 79.9 µM), inactives show top-dose activity change, negative = inhibition, usual class: inhibitors. AID 1347055, 2019. Fumarate hydratase, mitochondrial (Homo sapiens), P07954. 54,000 tested, 0.22% active; further: potency means the concentration at half of the fitted maximal effect; on the % scale 0 is the no-effect control and ±100 the full control effect; the screen sought activators but most active calls are inhibition curves; nearly all actives have a fitted effect of over 45% in size
GALC G270D act: A Novel Cell-Based Assay to Identify Small Molecules for B -Galactocerebrosidase | P54803 | Potency, µM (top dose mostly 57.5 µM), hits mostly activators | 45,000 tested, 0.1% active | AID 1159614, 2016 | 145M-Twi-hGALC-G270D cells (Twitcher mouse brain line with human GALC G270D), HMU-beta-Gal fluorescence, 48 h; further: potency means the concentration at half of the fitted maximal effect; 0% is about no effect; nearly all actives have a fitted effect of over 65% in size
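Mutant human GALC (G270D), stably expressed in a Twitcher mouse brain cell line lacking endogenous GALC, is measured in live-treated cells via 6-hexadecanoylamino-4-methylumbelliferyl-β-galactoside hydrolysis (0.1 mM final, pH 5.2) with fluorescent detection.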
GPR32 ag: qHTS for Agonists of Human Resolvin D1 Receptor DRV1 | Probable G-protein coupled receptor 32 (Homo sapiens), O75388 | activation, % at 76.9 µM | CHO-K1 GPR32 beta-arrestin PathHunter luminescence, 90 min; zero percent set by DMSO-only wells | 48,000 tested, 2.5% active;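 active means activation of at least 60% and not above a set upper limit, about 1 call in 100 departs from these limits; inconclusive means activation of 40% to 60%, or above that upper limit; inactive means activation under 40%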; further: 0% is about no effect
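PathHunter enzyme-fragment complementation, CHO-K1 GPR32 stable line; 2,500 cells/well, overnight attach; cpd 90 min 37 °C 5% CO2; detection reagent 1 h RT; chemiluminescence. DMSO = EC0.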
HTT promoter inh: Primary qHTS for Identification of Small Molecule Inhibitors of Huntingtin Promoter Activity; HEK293 HTT promoter firefly luciferase reporter, 24 h; Potency, µM (series often up to 57.5 µM), for inactives: top-dose activity change, negative = inhibition, actives largely listed as inhibitors; 48,000 tested, 0.93% active; further: potency means the concentration at half of the fitted maximal effect; nearly all actives have a fitted effect of over 50% in size
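Firefly luciferase signal from promoter-reporter HEK293 cells was scaled between vehicle (0%) and zero RLU (-100%). Compounds were tested at final concentrations of up to 57.5 uM over 24 h at 37 degrees C. PTC124 at 50 uM final served as control inhibitor.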
HTT-AS act: Primary qHTS for Identification of Small Molecule Activators of Huntingtin-Antisense Promoter Activity. HEK293 HTT-AS promoter firefly luciferase reporter, 24 h; response scale: percent change from vehicle, -100% = no light. Potency, µM (doses to about 57.5 µM), without a hit: at the highest dose activity change, positive = activation, usual class: activators. 48,000 tested, 0.24% active; further: potency means the concentration at half of the fitted maximal effect; nearly all actives have a fitted effect of over 55% in size
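HEK293 luciferase promoter-reporter cells (2,500/well) plated 24 h, then compounds added at up to 57.5 uM final for 24 h at 37 °C. Firefly luminescence by Dual-Glo, normalized to vehicle (0%) and zero RLU (-100%).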
An asterisk follows results filed as active; i = inactive; ? = inconclusive; . = no result shown; ! = not confirmed by another sample; [ ] = another dose, or the depositor's remark. Unless noted, the call rests on the fitted dose curve; in most records, active means well fitted curve in the direction sought with a large enough effect; inconclusive means small, poorly fitted or top-dose-only effect, or another doubt; inactive means no such curve, though single readings can be large; an effect the other way counts as inactive or inconclusive.

SMILES	B2AR arrestin ag	FH mod	GALC G270D act	GPR32 ag	HTT promoter inh	HTT-AS act
CC(=O)Nc1ccc(NS(=O)(=O)c2ccc3[nH]c4c(c3c2)CCCCC4)cc1	i	?	i	80*	-36%	-33%
NC(=NCCCCCCN=C(N)/N=C(\N)Nc1ccc(Cl)cc1)/N=C(\N)Nc1ccc(Cl)cc1	.	32%	i	86*	?	-29%
Cc1cc(-c2ccc(/C=C3\SC(=Nc4ccc(Cl)c(C(=O)O)c4)NC3=O)o2)c([N+](=O)[O-])cc1C	.	25µM*	.	.	.	.
COc1ccc(CCNC(=O)CSc2cn(CCNC(=O)c3cccc(C(F)(F)F)c3)c3ccccc23)cc1OC	i	-22%	i	104*	?	-43%
C=C1C(OC(C)=O)C(=O)C2C(C)(C)C(O)CCC2(C)C1CC(OC(C)=O)/C(C)=C/COC(C)=O (stereo unspecified)	.	7%[53.3 µM]	.	.	.	.
Cc1ccc(C)c(-n2nnc(C(=O)Nc3ccc(Br)cc3)c2C)c1	i	-15%	i	26	?	5%
Cc1ccc(CNC(=O)c2cccc(NC(=O)N3CCSc4ncccc43)c2)cc1	i	3%	i	92*	?	-20%
Cc1cccc(-n2nnc(-c3nc(-c4cccs4)no3)c2N)c1C	i	3%	i	-1	104%	0.35µM*
COc1ccccc1-c1cc2nc(C)c(CCC(=O)NCCc3cccc(C)c3)c(C)n2n1	i	-21%	i	-2	?	-60%
CCOc1cccc(NC(=O)C2CC(=O)N(CC)C(=Nc3ccc(F)cc3)S2)c1 (stereo unspecified)	i	-22%	i	81*	-18%	-26%
CN(C)c1cccc(-c2c3c(=O)n(-c4ccccc4Cl)[nH]c3cc(=O)n2C)c1	.	-18%	.	.	.	.
CC(=O)c1c(C)oc2ccc(N(C(=O)Oc3ccccc3)S(=O)(=O)c3ccccc3)cc12	i	-1%	i	-28	-31%	-35%
Nc1c(C(=O)c2ccccc2)sc(Nc2ccc(Cl)c(Cl)c2)c1C(=O)Nc1ccccc1	i	13%	i	-105	28µM*	-43%
CC(C)(C)n1nc(Cc2cccc([N+](=O)[O-])c2)c2c(N)ncnc21	.	-13%	.	.	.	.
CC(C)(C)NCCCNC(=O)c1cccc(Br)c1	.	0%	.	.	.	.
CN(C(=O)c1c[nH]c2ccc(S(=O)(=O)Nc3cccc(C(F)(F)F)c3)cc2c1=O)C1CCCCC1	i	12%	i	-13	-18%	-20%
COc1ccc(-n2nnc(-c3nc(-c4ccccc4C)no3)c2N)cc1Cl	i	6%	i	-1	-6%	-9%
COc1cc2nc(N3CCCC3)nc(NCCCCCN3CCCC3)c2cc1OC	.	5%	.	.	.	.
C[C@@H]1O[C@@H](O[C@H]2[C@H](O)[C@@H](O[C@@H]3O[C@H](CO)[C@H](O)[C@H](O)[C@H]3O)[C@H](O[C@H]3CC[C@@]4(C)C(CC[C@]5(C)C4CC=C4[C@@H]6CC(C)(C)CC[C@]6(C(=O)O[C@@H]6O[C@H](CO)[C@@H](O)[C@H](O)[C@H]6O)CC[C@]45C)C3(C)C)O[C@@H]2C(=O)O)[C@H](O)[C@H](O)[C@H]1O (stereo partly specified)	.	0%[20.6 µM]	.	.	.	.
COC(=O)C1=C(C)NC(C)=C(C(=O)OCCCN2CCC(c3ccccc3)(c3ccccc3)CC2)C1c1cccc([N+](=O)[O-])c1 (stereo unspecified)	.	-7%[53.3 µM]	i	105*	?	-32%
CCOc1ccc(NS(=O)(=O)c2ccc3[nH]cc(C(=O)NCc4ccco4)c(=O)c3c2)cc1	i	-2%	i	67*	-8%	-30%
Cc1nc(-c2ccc(S(=O)(=O)NCc3ccc(F)cc3)cc2)co1	i	4%	i	?	-29%	-30%
CCC(C)C(N)C(=O)NCCN1CCOCC1 (stereo unspecified)	.	4%	.	.	.	.
COc1ccc(N2CCN(C(=O)CCNS(=O)(=O)c3ccc4c(c3)CCN4C(=O)C3CC3)CC2)cc1	i	-5%	i	20	?	-36%
COc1ccc(OC)c(CCNc2ncnc3onc(C)c23)c1	i	17%	i	25	16µM*	-71%
SMILES	B2AR arrestin ag	FH mod	GALC G270D act	GPR32 ag	HTT promoter inh	HTT-AS act
CN(C)c1ccc(CNC(=O)C(Cc2ccccc2)NS(=O)(=O)c2ccc3c(c2)oc(=O)n3C)cc1 (stereo unspecified)	i	15%	i	94*	-15%	13%
CCCCOc1ccc(CNC(=O)c2ccc(-c3nc(CN4CCc5ccccc54)c(C)o3)cc2)cc1	i	-5%	i	-1	-24%	-23%
CCc1ccc(CN(Cc2cn[nH]c2-c2ccc(OC)cc2)C(=O)Nc2ccc(Br)cc2)cc1	i	-27%	i	2	14µM*	-58%
COc1ccc(OC)c(CCNc2ncnc3onc(-c4ccc(F)cc4)c23)c1	i	-18%	i	-2	-34%	-41%
CCC(C)n1c(=N)c(C(=O)NC2CCCC2)cc2c(=O)n3ccccc3nc21 (stereo unspecified)	i	-2%	10µM*	1	-3%	-5%
COc1ccccc1C(=O)Nc1cc2c(cc1N1CCOCC1)n(C)c(=O)n2C	i	.	.	-5	.	.
CC(=O)c1ccc2c(c1)C(O)C(C(C)(C)O)O2 (stereo unspecified)	.	4%	.	.	.	.
Cc1ccc(NC(=O)Nc2cccc(C)n2)cc1	i	-1%	i	65*	49%	?
COc1ccc(CCNC(=O)CCc2c(C)c3cc4c(C)c(C)oc4cc3oc2=O)cc1OC	i	11%	i	41	6%	-6%
CCOc1ccc(C(=O)Nc2ccc(-c3nc4cc(C(C)C)ccc4o3)cc2)cc1Cl	i	15%	i	84*	?	-22%
CC(O)(CC(=O)O)CC(=O)OCc1ccc(O[C@@H]2O[C@H](CO)[C@@H](O)[C@H](O)[C@H]2O)cc1 (stereo partly specified)	.	-1%[53.3 µM]	.	.	.	.
Cc1cc(S(=O)(=O)Nc2ccc(C(=O)O)cc2)c(C)c(S(=O)(=O)c2ccc(Cl)cc2)c1	i	-6%	i	-28	-12%	-15%
